Structures are written as SMILES. Several values for one entry are separate records, joined by “and”; a condition that tells them apart may be missing. Equal values may be shown once. This is part of a sample that, as a whole, favours compounds with a hit. Of some 79,000 tested, about 15% had one in any assay. Unmarked numbers belong to inactive results. Activity calls are given as the source filed them. No stated cut-off is given here; in the data, active means growth inhibition above about 70%; inactive means the rest. Where a SMILES comes first, the peptide text is derived from it.

Test [1] is described as follows: NCI Yeast Anticancer Drug Screen. Data for the rad50 strain (AID 155).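 Further: 0% = growth of vehicle-only cultures of the same strain.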 Conditions: S. cerevisiae rad50 strain growth inhibition, hits give high values; at 50.0 µM unless noted. In outline: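 Yeast carrying a defined DNA repair defect were exposed to test compounds, and growth was compared with vehicle-treated controls to give percent inhibition.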
Test [2] is described as follows: NCI Yeast Anticancer Drug Screen. Data for the mec2-1 strain (AID 157). As to conditions: S. cerevisiae mec2-1 strain, hits give high values; at 50.0 µM unless noted. Summed up: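 Vehicle-treated cultures served as reference for growth inhibition of compound-exposed mec2-1 yeast.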
Test [3] can be described thus: NCI Yeast Anticancer Drug Screen. Data for the sgs1 mgt1 strain (AID 161).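 Further: 0% = growth of cultures given vehicle only.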 As to conditions: S. cerevisiae sgs1 mgt1 strain, hits give high values; at 50.0 µM unless noted. Summed up:
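Mutant yeast exposed to compound; growth scored against vehicle-only wells.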

Test [4] in a line: NCI Yeast Anticancer Drug Screen. Data for the cln2 rad14 strain (AID 165).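 Further: 0% = growth equal to vehicle treated cultures.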 Conditions: S. cerevisiae cln2 rad14 strain, hits give high values; at 50.0 µM unless noted. In outline:
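Each compound was tested on cln2 rad14 yeast. Inhibition of growth was calculated against vehicle-exposed controls.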

A short description of test [5]: NCI Yeast Anticancer Drug Screen. Data for the bub3 strain (AID 167). As to conditions: S. cerevisiae bub3 mutant strain, hits give high values; at 50.0 µM unless noted. Summed up: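 Compounds were applied to a genetically altered yeast strain carrying a cell-cycle control defect. Growth inhibition was scored against vehicle-treated controls.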
Test [6] in a line: NCI Yeast Anticancer Drug Screen. Data for the mlh1 rad18 strain (AID 175). As to conditions: S. cerevisiae mlh1 rad18 strain growth inhibition, hits give high values; at 50.0 µM unless noted. In outline:
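Vehicle-treated cultures served as the reference for growth inhibition in a yeast strain carrying DNA damage repair alterations exposed to each compound.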

Turning to `CC(C)CC(C)COC(=O)c1c(Cl)c(Cl)c(Cl)c(Cl)c1C(=O)O` (centres undefined), the growth inhibition in test [1] was 66.6%; in test [2] it was 62.6%; in test [3], 77.9% (active); in test [4], 63.4%; in test [5], 72.8% (active); in test [6], 77.3% (active).

As for `Cc1cc(N)c(N)cc1C`, the growth inhibition was 45.1% in test [1]; 4.15% in test [2]; 52.2% in test [3]; 20.1% in test [4]; 35.9% in test [5]; 38.5% in test [6].

Regarding `CC(=O)N(C)c1ccccc1`, the growth inhibition in test [1] was -19.2%; in test [2], -20.9%; in test [3], -16.4%; in test [4], -40.5%; in test [5] it was -8.45%; in test [6], -7.55%.

As to `C=CCSc1cccc(C)c1`, the growth inhibition in test [1] is -19.4%; in test [2], 14.9%; in test [3] it was -12.6%; in test [4], -25.6%; in test [5], -14.1%; in test [6], -16.1%.

Regarding `COc1cc(OC)c(C2SCC(=O)N2c2nnc(C(F)(F)F)s2)cc1OC` (centres undefined), the growth inhibition in test [1] was 9.9%; in test [2], 13.8%; in test [3] it was 5.15%; in test [4], 3.75%; in test [5], 25.9%; in test [6], 6.8%.

Regarding `CCOC(=O)/C(Cc1ccc2ccccc2n1)=N/O`, the growth inhibition was -6.35% in test [1]; -26.2% in test [2]; 0.9% in test [3]; -16.8% in test [4]; 13.7% in test [5]; 6.25% in test [6].

Regarding `O=C(Nc1ccc([N+](=O)[O-])cc1C(=O)O)c1ccc([N+](=O)[O-])cc1`, the growth inhibition was 37.8% in test [1]; -3.6% in test [2]; 0.1% in test [3]; 18.5% in test [4]; -22.3% in test [5]; 2% in test [6].

For the compound `NC(Cc1ccccc1)C(=O)NC(Cc1ccccc1)C(=O)O` (stereo not drawn) (H-Phe-Phe-OH; configuration not given here), the growth inhibition in test [1] is 19.6% and 11.1%; in test [2], -0.8% and -19.4%; in test [3], 12.6% and -2.9%; in test [4] it was -16.1% and -19.3%; in test [5], 6.2% and 4.05%; in test [6] it was 1.6% and 7.7%.

Consider `CCOc1ccccc1NC(=O)/C(=N\NC(C)(C)C)C1C(=O)Nc2ccccc2S1=O` (centres undefined), for which the growth inhibition is -4.3% in test [1]; -27.9% in test [2]; -9.85% in test [3]; 9.2% in test [4]; -6.9% in test [5]; 10.1% in test [6].

`CCOC(=O)C(F)C(=O)OCC`: the growth inhibition was 14.8% in test [1]; -2.95% in test [2]; -1% in test [3]; 12.1% in test [4]; -4.55% in test [5]; -5.4% in test [6].

As to `c1ccc(N=c2sc3ccccc3nc2Nc2ccccc2)cc1`, the growth inhibition in test [1] was 5.65%; in test [2], -37.8%; in test [3], -34.4%; in test [4], -64.8%; in test [5], -23.3%; in test [6], -48.9%.

On to `CC(C)COC(c1ccc2c(c1)OCO2)C(C)Br` (centres undefined), for which the growth inhibition in test [1] was 34.5%; in test [2], 39.5%; in test [3], 22.4%; in test [4], 0.3%; in test [5], 48.5%; in test [6], 58.5%.

`CCOc1ccc(/C=C(\C(=O)c2ccccc2)S(=O)(=O)c2ccc(OC)cc2)cc1OC`: the growth inhibition in test [1] was 17.9%; in test [2] it was 45.5%; in test [3] it was 1.2%; in test [4] it was 5.8%; in test [5] it was 29.6%; in test [6], 57%.

With `O=C(O)c1cccc(C(=O)O)c1-c1c(C(=O)O)cccc1C(=O)O`, the growth inhibition in test [1] is -5.2%; in test [2], 17.8%; in test [3], 7.7%; in test [4], -80.5%; in test [5] it was 7.45%; in test [6], 4.05%.

On to `[O-]c1nn(-c2ccccc2)n[n+]1-c1ccccc1`, for which the growth inhibition is -2.4% in test [1]; -12.4% in test [2]; -0.55% in test [3]; -25% in test [4]; -10.8% in test [5]; -10% in test [6].

As to `O=C(NCCOC(=O)OCCNC(=O)NC1CCCCC1)NC1CCCCC1`, the growth inhibition was -12.8% in test [1]; -30% in test [2]; 0.9% in test [3]; 4.1% in test [4]; 4.1% in test [5]; -13.5% in test [6].

Regarding `COc1cc2c(cc1OC)C1C(C)c3ccc(OC)c(OC)c3CN1CC2` (centres undefined), the growth inhibition in test [1] was 0.65%; in test [2] it was -43%; in test [3], -3.25%; in test [4] it was -0.95%; in test [5], -29.6%; in test [6], -8.6%.

In the case of `Cc1ccc2[nH]c(=O)[nH]c(=O)c2c1`, the growth inhibition was -5.85% in test [1]; -5% in test [2]; -4.5% in test [3]; -45.2% in test [4]; -3.5% in test [5]; -12.7% in test [6].

For `CCOC(=O)c1c2ccc(/C=C/C(=O)OC)ccc-2c(C(=O)OCC)c1N`, the growth inhibition in test [1] is -23.8%; in test [2], -24.4%; in test [3], -23.4%; in test [4], -23.2%; in test [5], -37.6%; in test [6], -4.35%.

Source of the values: PubChem BioAssay (NCI).
